The values below come from PubChem BioAssay (NCI).

About 83,000 compounds went through this panel and 20% of them were active in at least one assay; those are over-represented in the sample as a whole.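 Cell lines were cultured in 96-well plates, exposed to a single compound concentration, and assessed for percent growth 48 hours later.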 Calls of active or inactive are those of the source. The calls were made as follows: active = growth percent below 10; inactive = the rest.

The assay has as its system HL-60(TB) leukemia. Briefly: NCI-60 one-dose screen, 48 h (100 = growth as untreated, 0 = no growth, -100 = all killed). As to conditions: 10 µM unless noted.
As for `[N-]=[N+]=NCC1OC(n2cnc3c(NC(=O)Nc4ccccc4)ncnc32)C2OC(=O)CC12` (centres undefined), the growth is 87.3% (inactive).

As to `Cn1ccnc1C(=O)/C=C/c1ccc(C(=O)Nc2ccc(Cl)cc2)cc1`, the growth was -16.9% (active).

For the compound `COc1ccc(-c2c3c(nc4n[nH]c(-c5ccc(Cl)cc5)c24)-c2ccccc2C(=O)C3=O)cc1`, the growth was 11.7% (inactive).

Turning to `CCOC(=O)c1ccc2c(c1)nc(-c1ccc(OCc3ccccc3)c(OC)c1)n2-c1cc(C(C)(C)C)[nH]n1`, the growth was 81.6% (inactive).

With `c1csc(-c2ccc(CNc3c4ccccc4nc4ccccc34)cc2)c1`, the growth is -56.7% (active).

With `Nc1nc(N)c2c(n1)NC(c1ccc(F)cc1)C1CCc3ccccc3C1=N2` (centres undefined), the growth is 16.5% (inactive).

Turning to `CN(C)c1nc2c([nH]1)c(=O)n(C)c(=O)n2C`, the growth is 108% (inactive).

For `COc1cc2c(c(OC)c1OC)C(=O)CC(c1cccc(C(=O)Nc3ccc(C#N)cc3)c1)O2` (centres undefined), the growth was 47% (inactive).

With `O=C(CN1CCN(c2cc3c(cc2F)c(=O)c(C(=O)O)cn3C2CC2)CC1)Nc1nc(-c2ccc(Cl)cc2)cs1`, the growth is 19.6% (inactive).

For `COc1ccc(Cn2cc(COc3ccc4c5ccnc(C)c5n(CCCc5ccccc5)c4c3)nn2)cc1`, the growth is -55.7% (active).

Turning to `O=C(Nc1ccc(Cl)c(Cl)c1)NS(=O)(=O)c1cnccc1Oc1ccc(F)cc1`, the growth is 54% (inactive).

As to `O=C(O)C(C(=O)O)c1cccc2ccccc12`, the growth is 98.6% (inactive).

Turning to `COc1ccc(/C=C/C(c2cc(OC)c(OC)c(OC)c2)n2ccnc2)cc1O` (centres undefined), the growth is -36.6% (active).

For the compound `COC(=O)c1oc2c(C(C)=O)c(OCCCN(C)C)ccc2c1C`, the growth was 75.3% (inactive).
